# Results as given in PubChem BioAssay AID1445 (SRMLSC, 2008).
# The whole screen tested about 220,000 compounds, of which about 910 (0.41%) were called active. The entries come from a sample that favours actives as a whole. Results with a measured potency or affinity are listed apart. A number with no mark means an inactive call.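 The calls were made as follows: active = primary inhibition above the hit cutoff, then over 50% inhibition at one or more dose response concentrations (cut at about 23% in these data, passing the limit was not always enough); inconclusive = conflicting primary data, or primary hits not chosen for dose response; inactive = low primary inhibition, or under 50% at every dose.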
# Molecular target: Aminopeptidase N (Plasmodium falciparum (isolate 3D7)) (UniProt O96935)
# Assay: P. falciparum M1AAP inhibitors, biochemical, fluorogenic H-Leu-NHMec substrate, 1536-well (AID 1445);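 also: plate controls were DMSO full reaction for no effect and no enzyme background for full effect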
# Settings: recombinant M1AAP, H-Leu-NHMec fluorogenic kinetic assay; at 30 µM, active compounds read high unless noted
# Chain of Aminopeptidase N (Plasmodium falciparum (isolate 3D7)) (O96935 whole entry, looked up): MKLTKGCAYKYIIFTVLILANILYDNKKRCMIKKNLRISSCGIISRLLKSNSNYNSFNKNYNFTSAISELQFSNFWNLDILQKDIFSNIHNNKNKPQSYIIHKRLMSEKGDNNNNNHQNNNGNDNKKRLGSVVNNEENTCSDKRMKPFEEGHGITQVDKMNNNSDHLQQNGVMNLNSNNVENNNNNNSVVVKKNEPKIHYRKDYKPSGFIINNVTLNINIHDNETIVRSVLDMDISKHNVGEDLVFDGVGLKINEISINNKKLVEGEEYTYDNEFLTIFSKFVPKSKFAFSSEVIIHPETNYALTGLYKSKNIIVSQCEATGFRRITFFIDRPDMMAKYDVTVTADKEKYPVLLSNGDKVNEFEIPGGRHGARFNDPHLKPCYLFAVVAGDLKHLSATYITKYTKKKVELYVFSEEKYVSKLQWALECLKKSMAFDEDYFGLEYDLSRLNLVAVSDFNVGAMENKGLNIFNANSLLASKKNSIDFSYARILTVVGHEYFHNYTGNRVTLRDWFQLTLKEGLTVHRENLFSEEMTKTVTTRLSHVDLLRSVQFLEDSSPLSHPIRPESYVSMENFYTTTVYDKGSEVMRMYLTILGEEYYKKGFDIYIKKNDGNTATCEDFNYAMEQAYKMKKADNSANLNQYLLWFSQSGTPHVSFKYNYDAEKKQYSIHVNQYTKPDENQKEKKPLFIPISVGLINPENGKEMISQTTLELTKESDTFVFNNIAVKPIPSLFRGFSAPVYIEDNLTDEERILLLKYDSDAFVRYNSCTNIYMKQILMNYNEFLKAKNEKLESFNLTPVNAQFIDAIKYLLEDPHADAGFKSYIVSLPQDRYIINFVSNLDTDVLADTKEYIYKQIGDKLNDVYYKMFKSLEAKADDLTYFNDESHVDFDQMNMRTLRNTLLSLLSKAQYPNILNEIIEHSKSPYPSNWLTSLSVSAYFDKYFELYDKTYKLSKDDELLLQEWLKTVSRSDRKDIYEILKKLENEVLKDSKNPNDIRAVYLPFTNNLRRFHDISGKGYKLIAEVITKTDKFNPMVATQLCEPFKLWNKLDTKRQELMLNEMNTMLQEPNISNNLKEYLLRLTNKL
row,SMILES,inhibition
1,O=C(c1ccccc1)N1CCC(O)(c2ccc3c(c2)OCO3)CC1,-2.13%
2,CN(CCNC(=O)CCCOc1cc(=O)n(C)c2ccccc12)Cc1ccccc1,2.96%
3,O=C(NCC(c1cccs1)N1CCOCC1)c1ccc(Cl)s1 (centres undefined),7.44%
4,OCCC1CN(Cc2c(F)cccc2Cl)CCN1C1CCCC1 (centres undefined),-1.58%
5,O=C1C(C2=NC(c3ccccn3)C3C(=O)N(c4ccccc4)C(=O)C23)=C(O)c2ccccc21 (centres undefined),3.12%
6,COc1ccc(CNC(=O)c2csc(Cc3ccccc3)n2)cc1,2.78%
7,COc1ccc(-c2cn3cccnc3n2)cc1NC(=O)c1ccc(Br)o1,11.3%
8,FC(F)(F)c1ccc(Oc2ccccc2Cl)nc1,2.42%
9,COc1ccc2nc(SCc3ccccc3C)nc(C)c2c1,2.23%
10,Cc1nc2c(c(=O)c3ccccc3n2C)c(=O)n1C1CCCCCC1,-1.82%
11,Cc1ccccc1OCc1nc2ccccc2c(=O)n1NC(=O)c1ccco1,22.7%
12,CCC(CC)c1nnc(NC(=O)c2ccc3ccccc3n2)s1,44%
13,OC1CCN(c2ncnc3c2nnn3Cc2c(F)cccc2Cl)CC1,-1.3%
14,c1cc2c(cc1C1=NNC(=NC3CC3)SC1)OCCO2,8.68%
15,O=C(O)CSc1cc(C(=O)c2cc(F)ccc2O)cn2c(=O)c3c(-c4ccccc4)csc3nc12,21.3%
16,C=CCOC(=O)c1[nH]c2c(c1C)C(=O)CC(c1ccco1)C2 (centres undefined),9.27%
17,CCSc1nnc(NC(=O)CSc2c(Cl)cccc2Cl)s1,4.43%
18,COc1cc(C=O)ccc1OS(=O)(=O)c1ccc(NC(C)=O)cc1,7.57%
19,CSCC[C@@H](C(=O)NCc1cccs1)N1Cc2ccccc2C1=O,6.93%
20,CCOC(=O)c1c(C)nc2ccc(Cl)cc2c1-c1ccccc1,5.75%
21,COCCn1c(SCC#N)nnc1-c1ccc2c(c1)OCO2,-1.51%
22,O=C1OC(c2cccs2)=N/C1=C/c1ccc(-c2cccc(C(=O)O)c2)o1,10.5%
23,CC(CN1CCCCC1)OC(=O)C1c2ccccc2Oc2ccccc21 (centres undefined),1.62%
24,CCCC(=O)OCC(=O)Nc1ccc2c(c1)OCO2,-0.89%

row,SMILES,inhibition
1,Cc1cc(C(=O)N2CCC(C)CC2)on1,9.58%
2,CC(C)NCc1c(O)c(Br)cc2oc3c(c12)CCCC3,9.95%
3,CCn1c(CCNC(=O)c2cccs2)nnc1SCC(=O)Nc1ccc(Cl)cc1,2.16%
4,CC1=C(C(N)=O)C(c2cccs2)NC(=O)N1 (centres undefined),0.41%
5,O=C1NN(c2ccccc2)C(=O)/C1=C/c1ccc(-c2ccc(Cl)c(C(=O)O)c2)o1,32.2%
6,CCCCCC(=O)N(O)C1CC(=O)N(c2ccccc2)C1=O (centres undefined),11.5%
7,O=C(NCc1cccs1)C1CCCN1S(=O)(=O)c1ccccc1F (centres undefined),2.94%
8,O=C(COC(=O)Cc1ccc(S(=O)(=O)N2CCOCC2)s1)NCCc1ccccc1,5.27%
9,CCCCC(CC)CNC(=O)c1cccs1 (centres undefined),-3.27%
10,COc1nc(Nc2ccc([N+](=O)[O-])cc2)nc(NC2CCCCC2)n1,8.38%
11,COCCN(CCOC)Cc1c(O)ccc2c3c(c(=O)oc12)CCC3,4.7%
12,Cc1ccccc1C(=O)Nc1ccnc(-c2ccncc2)n1,-1.17%
13,O=C(Cn1cnc2c(nnn2Cc2ccccc2)c1=O)c1ccc(Cl)cc1,2.57%
14,CCC(=O)N(C)CCc1cc2c(c(OC)c1/C=N/NC(=O)c1ccccc1O)OCO2,-6.1%
15,CCc1cccc(CC)c1NC(=O)COC(=O)c1ccc(F)c(S(=O)(=O)N(CC)CC)c1,3.7%
16,O=C(N/N=C/c1cc(Cl)cc([N+](=O)[O-])c1O)C1CC1,29.8%
17,Cc1noc(NS(=O)(=O)c2ccc(NC(=O)CCN3C(=O)c4ccccc4C3=O)cc2)c1C,12.8%
18,Cc1ccc(C(=O)c2coc3ccc(O)c(Cl)c23)cc1,2.57%
19,O=C(O)c1ccc2c(c1)C1C=CCC1C(c1ccncc1)N2 (centres undefined),9.23%
20,CCCNC(=O)C1CCN(S(=O)(=O)c2ccc(Br)cc2)CC1,0.41%
21,Cc1c(NC(=O)C(C)OC(=O)[C@@H](NC(=O)c2ccccc2)C(C)C)c(=O)n(-c2ccccc2)n1C (some centres undefined),11.4%
22,Cc1nc2cc(F)ccc2n1C1CCN(C(=O)c2c(F)cccc2F)CC1,5.28%
23,COc1cc(/C=C2\SC(=S)N(N3CCOCC3)C2=O)ccc1O,-11.3%
24,CCOc1cc(NS(=O)(=O)c2ccc(OC)cc2)c(OCC)cc1NC(=O)c1ccco1,1.99%

row,SMILES,inhibition
1,C/C=C/c1ccc(OCCCCOc2ccc(OC)cc2)c(OC)c1,-1.18%
2,CCOc1ccc2nc(NC(=O)CSc3ccccc3)sc2c1,8.9%
3,COc1ccc(NC(=O)C2CCCN2C(=O)Nc2cccc(F)c2)cc1 (centres undefined),6.92%
4,CCc1cc(=O)oc2cc(C)c(CN3CCCC(C)C3)c(O)c12 (centres undefined),2.92%
5,CCOC(=O)Cc1cc(=O)n2[nH]c(C(C)(C)C)cc2n1,4.13%
6,O=C(O)CCCC(=O)Nc1ccc(Sc2ccc([N+](=O)[O-])cc2)cc1,2.99%
7,C=CCn1c(SCC(=O)NC23CC4CC(CC(C4)C2)C3)nc2cc(C(=O)O)ccc2c1=O,2.59%
8,O=C(c1cnn2ccccc12)N1CCN(C2CCCCC2)CC1,26.7% (active)
9,CCNc1nc(SC(C)C(=O)Nc2ccccc2)nc(N(C)C)n1 (centres undefined),0.28%
10,Cc1ccc(-c2cc(N)n(Cc3ccc(Cl)cc3)n2)cc1,12.9%
11,C=C1CCN([C@@H](C)C(=O)NCc2ccc(OC)cc2)S(=O)(=O)c2ccccc21,6.29%
12,CN1CCc2c(sc3c2C(=O)NC(c2cccs2)N3)C1 (centres undefined),11.5%
13,CC(C)N(Cc1nc(-c2ccccc2)no1)C(=O)C(Cl)(Cl)Cl,1.11%
14,CSC(=NC#N)N1CCN(c2ccc([N+](=O)[O-])cc2)CC1,8.93%
15,COc1ccc(C=C2C(=O)c3ccccc3C2=O)cc1O,13.7%
16,COc1ccc(CC(NC(C)=O)C(=O)NC2CCN(c3c(Cc4ccccc4)c(C)nc4ncnn34)CC2)c(OC)c1 (centres undefined),-2.17%
17,CC(C)=CC(=O)NCCc1ccccc1,0.11%
18,O=C(NCc1ccccc1Cl)C1CCCN(S(=O)(=O)c2cnc[nH]2)C1 (centres undefined),4.7%
19,CC1(C)COC(c2coc3ccccc3c2=O)OC1,2.08%
20,O=C(CCCN1C(=O)/C(=C/c2ccccc2Cl)SC1=S)NNC(=O)c1cccnc1,2.83%
21,COc1cc(NC(=O)c2cccs2)c(OC)cc1NC(=O)CCn1nnc2ccccc21,25% (active)
22,COc1cccc(NC(=O)C2CCN(S(=O)(=O)c3ccc4c(c3)OCCO4)CC2)c1,43% (active)
23,CCOc1ccc(-c2cn(-c3cccc(SC)c3)c(=O)[nH]2)cc1,7.5%
24,CN1CCN(C(=O)c2cc(Cl)ccc2Cl)CC1,8.9%

row,SMILES,inhibition
1,CCOP(=O)(OCC)c1nc(-c2ccc(Cl)cc2Cl)oc1N1CCCCC1,10.7%
2,Cc1ccc(S(=O)(=O)Nc2ccccc2C(=O)OC(C)C(=O)Nc2ccc3ccccc3c2)cc1[N+](=O)[O-] (centres undefined),-0.95%
3,O=C(Oc1ccc(OC(=O)c2ccco2)c(S(=O)(=O)c2ccc(Cl)cc2)c1)c1ccco1,4.36%
4,COC(=O)C(C(C)=O)C1=C/C(=N\S(=O)(=O)c2ccc(C)cc2)c2ccccc2C1=O (centres undefined),12.9%
5,COc1ccccc1C(=O)Nc1ccccc1C(=O)N1CCCC1,5.88%
6,O=C(c1cccc([N+](=O)[O-])c1)N1CCN(Cc2ccc3c(c2)OCO3)CC1,0.06%
7,CCO/N=C(/C)c1c(O)cc(C(C)(C)C)n(-c2ccccc2)c1=O,1.22%
8,COc1ccc(S(=O)(=O)Nc2nncs2)cc1,-0.42%
9,Cc1ccc(N2/C(=N/c3nc(C)cc(C)n3)NC(=O)CC2C(=O)O)cc1 (centres undefined),-5.89%
10,Cc1ccc(CSC2=Nc3ccccc3C3=NC(CCC(=O)NCc4ccco4)C(=O)N23)cc1 (centres undefined),14.5%
11,c1ccc(NC2=Nc3cccc4cccc2c34)cc1,1.68%
12,COc1ccc2[nH]c(=O)c(CN(C3CCCCC3)C(c3nnnn3Cc3ccco3)C(C)C)cc2c1 (centres undefined),23.7% (active)
13,CCc1nc(NCCN)c(C#N)c2c1CSC(C)(C)C2,-0.7%
14,O=C(CCCN1C(=O)/C(=C/c2ccco2)SC1=S)Nc1cccc(C(=O)O)c1,6.76%
15,CC(CCc1ccco1)NC(=O)Cn1ncc2c1-c1ccccc1OC2 (centres undefined),12.1%
16,COc1cccc(-c2nnc(SCC3CNC(=O)O3)n2-c2ccc(Cl)cc2)c1 (centres undefined),3.85%
17,COc1cc(/C=C(\C#N)c2nc3ccccc3[nH]2)cc(OC)c1O,20.3%
18,C=CCn1c(SCc2c(C(=O)OC)sc(N)c2C(=O)OC)nnc1-c1ccc(Br)cc1,6.79%
19,COc1cc(OC)c2c(C)cc(=O)oc2c1C(CCN1CCN(c2ccccc2)CC1)c1ccc2c(c1)OCO2 (centres undefined),1.4%
20,CCCCCCCCCc1nc2sc3c(c2c(=O)n1NC(=O)c1ccc([N+](=O)[O-])cc1)CC(C)(C)OC3,3.87%
21,O=C1N(c2ccccc2)C[C@@H]2C[C@@H](c3cccs3)N3CCC[C@@]123,2.6%
22,CSc1ccccc1NC(=O)CN(C)CC(=O)NCc1ccccc1,-1.28%
